Measurements from PubChem BioAssay (NCI).
The panel holds about 83,000 compounds, 20% with a hit somewhere; the sample as a whole holds those more often.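 Cell lines were cultured in 96-well plates, exposed to a single compound concentration, and assessed for percent growth 48 hours later.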 Calls of active or inactive are those of the source. The calls were made as follows: active = growth percent below 10; inactive = the rest.

Tested on: HL-60(TB) leukemia
Assay: NCI-60 one-dose screen, 48 h (100 = growth as untreated, 0 = no growth, -100 = all killed)
Details: 10 µM unless noted

| SMILES | growth |
| --- | --- |
| COc1ccc(-c2cn3c(C(=O)Nc4ccccc4Cl)c(-c4ccccc4)c4c3n2CCCC4)cc1 | 83.4% (inactive) |
| c1ccc2nc(N3CCOCC3)c(N3CCCCC3)nc2c1 | 98.9% (inactive) |
| Nc1c2ccccc2nc2ccccc12 (tested in a mixture with another compound) | 26.8% (inactive) |
| COc1cc2c(cc1OCCCOC1=C=C=C(c3ccc4c(c3)c3cc(-c5ccc(OCCCOc6cc7c(cc6OC)C(=O)N6CCC[C@H]6C=N7)cc5)ccc3n4S(=O)(=O)c3ccc(C)cc3)C=C1)N=C[C@@H]1CCCN1C2=O | 10.5% (inactive) |
| COc1ccc2oc(=O)cc(C3c4ccc([nH]4)C(c4cc(=O)oc5ccc(OC)cc45)c4ccc([nH]4)C(c4cc(=O)oc5ccc(OC)cc45)c4ccc([nH]4)C(c4cc(=O)oc5ccc(OC)cc45)c4ccc3[nH]4)c2c1 (stereo not given) | -14.5% (active) |
| CC[C@@H]1C(=O)N(C)c2cnc(Nc3ccc(C(=O)NC4CCN(C)CC4)cc3OC)nc2N1C1CCCC1 | -42.1% (active) |
| NC(=S)N/N=C/c1cn(-c2ccccc2)nc1-c1cc2ccccc2oc1=O | 20.4% (inactive) |
| CCN(CC)CCSCCN(CC)CC | 100% (inactive) |
| CN=C1C=C/C(=N/N=c2/ccn(O)cc2C)C=C1C | 75.6% (inactive) |
| ClCC#CCSc1ncnc2c1ncn2CC#CCCl | 8.79% (active) |
| C#C[C@H]1CCCCCC1O (stereo not given in full) | 96.1% (inactive) |
| Cn1cc(-c2nc3c(F)cc4[nH]ncc4c3c3c2CCCC3)c(C(F)F)n1 | 10.8% (inactive) |
| N#C/C(=C/c1ccc(O)c([N+](=O)[O-])c1)c1nc(-c2ccc([N+](=O)[O-])cc2)cs1 | 26.5% (inactive) |
| Cc1ccccc1NC(=O)c1sc2nc3c(cc2c1N)CCCC3 | 11.8% (inactive) |
| COc1ccc(-c2cc(-c3cccnc3)nc(S(=O)(=O)CC(=O)Nc3ccc(C)cc3)c2C#N)cc1OC | 113% (inactive) |
| CC1CN(CCO)CC(C)O1 (stereo not given) | 102% (inactive) |
| COc1ccc(Nc2c3c4c(cccc4[nH]c2=O)C(=O)c2ccccc2-3)cc1 | -60.4% (active) |
| CCC/C(=N/NC(N)=O)c1ccco1 | 76.8% (inactive) |
| COc1ccc(-c2cc(-c3ccccc3)nc(NCCNc3ccnc4cc(Cl)ccc34)n2)cc1 | -58.7% (active) |
| CC12OC(CC(O)C1O)n1c3ccccc3c3c4c(c5c6ccccc6n2c5c31)C(=O)N(CCN1CCCC1)C4=O (stereo not given) | 18.3% (inactive) |
| COc1cc(-c2ncn(/C=C\c3nnco3)n2)cc(C(F)(F)F)c1 | 11.2% (inactive) |
| CC(C)(C)[Si](C)(C)OC1[C@@H](COC(=O)NC(=O)CCl)O[C@@H](n2cnc3c(N)ncnc32)[C@H]1O[Si](C)(C)C(C)(C)C (stereo not given in full) | -48.3% (active) |
| Clc1ccc(SSc2ccc(Cl)cc2)cc1 | 102% (inactive) |
| c1ccc2nc(Cn3cc[n+](Cc4ccc5ccccc5n4)c3)ccc2c1 | 8.58% (active) |
| Cc1c2ccncc2c(C)c2c1c1cc(CO)ccc1n2C | 19.2% (inactive) |
